Results from PubChem BioAssay AID504692 (The Scripps Research Institute Molecular Screening Center, 2011).
Screen size: about 340,000 compounds; about 2,000 (0.59%) were called active. The sample as a whole holds a higher share of actives than the screen did. A number with no mark means an inactive call. Rule as the data show it: active = activation mostly above about 9.5% (no sharp cut-off); inactive = mostly below about 7.6%.

What follows are compounds tested against 5-hydroxytryptamine receptor 5A (Homo sapiens) (UniProt P47898) (assay: HTR5A agonists in luminescence cell assay, primary screen, counter-screen for OPRM1-OPRD1 heterodimer agonist project, full-deck HTS (AID 504692;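 also: 0% = cells with vehicle only and 100% = reference agonist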)). Details: cell-based, at 9.3 µM, hits give high values.
Chain of 5-hydroxytryptamine receptor 5A (Homo sapiens) (P47898 whole entry, looked up): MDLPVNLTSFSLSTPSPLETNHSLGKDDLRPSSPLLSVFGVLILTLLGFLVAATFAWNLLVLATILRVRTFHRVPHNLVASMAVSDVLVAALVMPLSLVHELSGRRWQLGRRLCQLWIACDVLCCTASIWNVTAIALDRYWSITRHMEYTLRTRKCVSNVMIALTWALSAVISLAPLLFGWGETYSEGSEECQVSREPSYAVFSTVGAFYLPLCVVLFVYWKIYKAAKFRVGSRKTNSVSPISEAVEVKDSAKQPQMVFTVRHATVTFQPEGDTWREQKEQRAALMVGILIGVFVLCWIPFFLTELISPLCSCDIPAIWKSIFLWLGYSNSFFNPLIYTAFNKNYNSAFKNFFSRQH

| Compound | activation |
| --- | --- |
| O=C(Nc1nc(-c2ccco2)c(-c2ccco2)s1)c1ccco1 | 5.45% |
| O=C(Nc1ccc(Cl)cn1)c1ccc2c(c1)OCCO2 | 1.65% |
| CC(C)(C)NS(=O)(=O)CC12CCC(CC1=O)C2(C)C (stereo unspecified) | 3.18% |
| O=C(COC(=O)c1cccnc1Cl)NC(=O)NC1CCCCC1 | -1.43% |
| Cc1ccc(-n2c(SCC(=O)NCCC3=CCCCC3)nc3n[nH]c(C)c3c2=N)cc1Cl | 12.6% (active) |
| Nc1ccc(C(=O)N2CCN(S(=O)(=O)c3ccc(Cl)cc3)CC2)cc1[N+](=O)[O-] | -1.02% |
| Cc1ccc(-c2noc(CCC(=O)Nc3ccccc3N3CCN(C)CC3)n2)cc1 | -1.14% |
| COc1ccccc1CNC(=O)C1CCCN(S(=O)(=O)c2cccc3cccnc23)C1 (stereo unspecified) | -3.07% |
| COc1cccc(OCC(=O)Nc2ccccc2C(N)=O)c1 | 18.3% (active) |
| COc1ccccc1N(C)S(=O)(=O)c1ccc(C(=O)NC2CCCCCC2)cc1 | 2.54% |
| C=CCOC(=O)C1=C[C@@H](c2ccc3c(c2)OCO3)C[C@@H](OCCCCO)O1 | -2.46% |
| CN(CC(=O)Nc1ccccc1Cl)C(=O)COc1cccc2c1OC(C)(C)C2 | 2.73% |
| O=C(OCC(=O)N1CCCCCC1)c1cnc(Cl)c(Cl)c1 | -5.36% |
| Cc1ccc2sc(N(CCN(C)C)C(=O)/C=C/c3cccs3)nc2c1C | 6.97% |
| CN(C)CCCO/N=C(\c1ccccc1)c1ccncc1 | 7.85% |
| Cc1cc(NC(=O)COc2ccc([N+](=O)[O-])cc2)no1 | -2.97% |
| CCOC(=O)COn1c(=O)c(-c2ccc(OCC)cc2)[n+]([O-])c2ccccc21 | -0.87% |
| CCn1c(C(C)C)n[nH]c1=S | 1.98% |
| CCCCOc1ccc(NC(=O)CSCC(=O)OCC)cc1 | -1.74% |

| Compound | activation |
| --- | --- |
| CCOc1ccc(CNC(=O)C2CCCN(c3nnc(C)c4c(C)n(-c5ccccc5)nc34)C2)cc1 (stereo unspecified) | 7.35% |
| Cc1ccc(S(=O)(=O)N(Cc2cccc([N+](=O)[O-])c2)C(=O)N2CCN(C)CC2)cc1 | 0.8% |
| CC1Cc2ccccc2N1S(=O)(=O)c1cccc(C(=O)NCC(c2ccco2)N2CCCC2)c1 (stereo unspecified) | 2.58% |
| O=C1CCCC2=C1C(c1cccs1)n1nc(SCc3ccccc3)nc1N2 (stereo unspecified) | 1.85% |
| CCN(CC(=O)Nc1ccc(S(=O)(=O)N2CCCC2)cc1)CC(=O)Nc1cccc(OC)c1 | -2.62% |
| Cc1ccc2nc(SC(C)C(=O)NCc3ccco3)[nH]c2c1 (stereo unspecified) | -4.41% |
| COc1ccc(OC)c(C2C3=C(N=c4s/c(=C\c5cccc(O)c5)c(=O)n42)c2ccccc2CC3)c1 (stereo unspecified) | 13.5% (active) |
| Cc1c(C2=CCN(S(=O)(=O)c3ccc(Cl)cc3)CC2)c2ccccc2n1C | 1.24% |
| O=C(O)c1ccc2c(=O)n3c(nc2c1)/C(=C/c1ccc(OC(F)F)cc1OC(F)F)CC3 | -1.8% |
| Cc1onc(C(=O)Nc2ccc3c(c2)OCO3)c1[N+](=O)[O-] | 14.2% (active) |
| CCn1c2c(c3ccc(OC)cc31)CCCC2=O | 2.01% |
| CCOc1ncccc1C(=O)OCC(=O)N1c2ccccc2CC1C (stereo unspecified) | -1.04% |
| CN(Cc1ccco1)S(=O)(=O)c1nnc(NC(=O)c2ccccc2)s1 | 2.57% |
| COc1ccc(C(=O)NC(C)CCc2ccccc2)c(OC)c1 (stereo unspecified) | 3.2% |
| Cc1ccc(SCCC(=O)Nc2cc(C)on2)cc1 | -4.61% |
| COc1cccc(-n2c(SCC(=O)c3c[nH]c4ccccc34)nc3ccccc3c2=O)c1 | -2.91% |
| Cc1cc(C)c2nc(N(CCN(C)C)C(=O)/C=C/c3cccs3)sc2c1 | 11.5% (active) |
| CCN1CCN(C(=O)/C=C\C(=O)O)CC1 | 2.72% |
| CCC(C)(C)NC(=O)CN(C(=O)CCC(=O)Nc1cc(C)ccn1)c1ccc2c(c1)OCCO2 | 2.5% |

| Compound | activation |
| --- | --- |
| COc1ccccc1CCNC(=O)c1cnccn1 | 2.02% |
| O=C(NCc1ccco1)/C(=C\c1cccc([N+](=O)[O-])c1)NC(=O)c1ccco1 | 0.85% |
| Cc1nc2ccccc2c(C(=O)O)c1-c1ccccn1 | -0.26% |
| Cn1c(CN2CCOCC2)nc2cc(NC(=O)c3ccc(Cl)cc3)ccc21 | 9.89% |
| O=C(CCCCCn1c(=O)[nH]c2ccccc2c1=O)NCCc1c[nH]c2ccccc12 | 12.7% (active) |
| CCc1cc2c(N3CCN(c4nnc(CC)s4)CC3)ncnc2s1 | 10.4% (active) |
| C=C(C)CSc1nnc(-c2ccc(C)cc2)n1N | -0.48% |
| O=C(NC(Cc1c[nH]c2ccccc12)C(=O)O)/C(=C/c1ccco1)NC(=O)c1ccccc1 (stereo unspecified) | 0.55% |
| NC(N)=NCCCc1cn(CC(=O)N2CCNCC2)nn1 | 12.4% (active) |
| O=C(COc1ccc(Cl)cc1[N+](=O)[O-])N1CCCCC1 | -1.55% |
| CCOc1ccc2[nH]c(C(=O)N/N=C/c3cccc(OC)c3OC)cc2c1 | 4.96% |
| COc1ccc(C(=O)C2CCCN(C(=O)c3ccc(OC)o3)C2)c(C)c1 (stereo unspecified) | -0.4% |
| COc1ccc(S(=O)(=O)N2CCN(CC(=O)N3c4ccccc4CC3C)CC2)cc1OC (stereo unspecified) | 22.4% (active) |
| Cc1cccc(OCC(=O)Nc2ccccc2F)c1 | 0.76% |
| CC1CC(C)CN(C(=O)C2CC(=O)N(c3ccc(F)cc3)C2)C1 (stereo unspecified) | 5.22% |
| CCOc1ccc(CCNC(=O)CCc2nnc3ccc(N4CCCC4)nn23)cc1OCC | -0.94% |
| CC(Cc1ccccc1)C(=O)N(C)Cc1ccccc1 (stereo unspecified) | 12.5% (active) |
| CC[C@]12c3[nH]c4ccc(Cl)cc4c3CCN1C(=O)[C@@H](CC(=O)NCCCOC)C[C@@H]2C(=O)N1CCN(C(=O)c2ccco2)CC1 | -0.61% |
